Drawing on PubChem BioAssay (NCI), this text covers growth for 22 molecules.

SMILES strings stand for the structures. This is part of a sample that, as a whole, favours compounds with a hit. Of some 83,000 tested, about 20% had one in any assay.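 Values shown are percent growth following 48 h exposure of cells in 96-well plates to a single concentration of compound; below 10 was considered active.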 The source made the active and inactive calls.

The subject of this test is OVCAR-5 ovarian. In words: NCI-60 one-dose screen, 48 h (100 = growth as untreated, 0 = no growth, -100 = all killed). The following applies: 10 µM unless noted.
For `Nc1cc2ccccc2c(O)c1O`, the growth was 76.1% (inactive).

Consider `CC(=O)Nc1ccc(O)c(C)c1`, for which the growth is 104% (inactive).

Consider `O=C(CCl)Nc1ccccc1SCc1cc(Cl)cc2c1OCOC2`, for which the growth was 101% (inactive).

`C/C(O)=C(/C=N\C(=S)Nc1ccc(S(=O)(=O)Nc2nccs2)cc1)C(=O)Nc1ccccc1C`: the growth was 103% (inactive).

Turning to `CC(C)c1ccc(C(=O)OCCCl)cc1`, the growth was 96.5% (inactive).

Regarding `O=C(NCc1ccccc1)c1cccc([N+](=O)[O-])c1`, the growth was 116% (inactive).

For `C1CCc2onc(-c3noc4c3CCCCC4)c2CC1`, the growth is 103% (inactive).

Consider `COc1ccc(Nc2cc(Cl)ccc2C(=O)O)cn1`, for which the growth is 107% (inactive).

`CCCCOC(=O)c1ccccc1O`: the growth is 101% (inactive).

Take `C=CCN1CCCC1=O`: the growth is 124% (inactive).

As to `CCN(CC)CCN1CNC(=S)NC1`, the growth was 107% (inactive).

Take `COC1OC(C(COC(C)=O)OC(C)=O)C(OC(C)=O)C(OC(C)=O)C1OC(C)=O` (configuration not stated): the growth was 89.7% (inactive).

Take `Nc1ccc(F)cc1F`: the growth was 96.3% (inactive).

On to `COc1cc(CC#N)c([N+](=O)[O-])cc1OC`, for which the growth was 111% (inactive).

Turning to `CC(C)N(C(=O)c1ccccc1)C(C)C`, the growth was 96.3% (inactive).

`CCC(C)C1CCC(O)CC1` (configuration not stated): the growth is 108% (inactive).

Take `Cc1ccc(NC(=S)N2CCOCC2)cc1C`: the growth is 102% (inactive).

Turning to `O=C1NC(=O)/C(=C\c2ccncc2)N1`, the growth is 98.3% (inactive).

Take `CC(C)(CC(=O)O)CC(=O)O`: the growth was 99.5% (inactive).

With `ClCC(Cl)[C@@H]1CC2C=CC1C2` (some centres not stated), the growth is 110% (inactive).

On to `CC(=O)NCNC(C)=O`, for which the growth was 105% (inactive).

On to `CCOC(=O)/C(C)=C\c1ccc(OC)c(OC)c1`, for which the growth is 99.3% (inactive).
